Most compounds without a hit are left out; they make up all but 2.7% or so of the library.
Nrf2 activator: qHTS of Nrf2 Activators. AREc32 ARE-luciferase reporter (MCF7-derived line), luminescence, 24 h. AID 624171, 2012. actives 0.31% (n = 410,000). Potency, µM (doses to about 46.1 µM), most hits filed as activators; also: nearly all actives have a fitted effect of over 65% in size
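Quantitative high-throughput format: AREc32 reporter cells, 1000 per well, received compound by pin transfer and were incubated 24 hr at 37 deg C, 5% CO2, before Steady-Glo luminescence detection.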
LDHA inh: qHTS assay for inhibitors of human lactate dehydrogenase | L-lactate dehydrogenase A chain (Homo sapiens), P00338 | actives 0.15% (n = 480,000) | purified LDHA, NADH/diaphorase-resazurin fluorescence; stronger effect = lower value | activity change, % (values are at about 110 or 230 µM); in the data active = activity change below about -30%; inconclusive = mostly about -25% to -30%
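Enzyme activity of human lactate dehydrogenase 5 (2 nM; 0.06 mM NADH, 0.2 mM pyruvate, 5 min, RT) is measured via a resazurin/diaphorase fluorescence readout of residual NADH.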
Nrf2 block: Nrf2 qHTS screen for inhibitors; A549 ARE-Fluc reporter, luciferase luminescence, 18-24 h; Potency, µM (doses to about 46 µM), most hits filed as inhibitors; actives 2.1% (n = 360,000); AID 504444, 2011; also: nearly all actives have a fitted effect of over 60% in size
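A549 ARE_Fluc cells, 5000/well, 5% FBS OPTI-MEM; compounds in dose-response, 18-24 h at 37 °C/5% CO2; CellTiter-Fluor viability read (Ex 405/Em 525), then BugLite luciferase luminescence = Nrf2 activity.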
mIDH1 inhibitor: qHTS for Inhibitors of mutant isocitrate dehydrogenase 1 (IDH1): qHTS; AID 602179, 2012; Potency, µM (top dose mostly 76.6 µM), actives largely listed as inhibitors; Isocitrate dehydrogenase [NADP] cytoplasmic (Homo sapiens), O75874; actives 0.093% (n = 390,000); IDH1-R132H enzyme, NADPH consumption, diaphorase/resazurin fluorescence; also: nearly all actives have a fitted effect of over 65% in size
Target sequence (O75874 whole entry R132H, stated change not applied): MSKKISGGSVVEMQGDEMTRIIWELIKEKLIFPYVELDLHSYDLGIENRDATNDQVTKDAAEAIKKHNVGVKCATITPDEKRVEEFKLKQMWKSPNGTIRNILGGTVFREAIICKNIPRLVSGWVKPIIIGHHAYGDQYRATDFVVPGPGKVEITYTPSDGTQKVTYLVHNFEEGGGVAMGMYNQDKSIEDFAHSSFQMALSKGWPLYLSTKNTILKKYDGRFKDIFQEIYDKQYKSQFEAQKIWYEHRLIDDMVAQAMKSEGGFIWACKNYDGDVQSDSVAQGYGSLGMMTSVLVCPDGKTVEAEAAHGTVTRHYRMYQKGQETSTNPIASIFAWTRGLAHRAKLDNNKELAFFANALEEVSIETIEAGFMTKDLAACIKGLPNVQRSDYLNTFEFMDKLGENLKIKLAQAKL
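IDH1-R132H (0.5 ug/mL dispensed) in pH 7.5 Tris buffer was preincubated 30 min with compound, then given a substrate mix of 0.016 mM NADPH and 2 mM alpha-KG for 80 min at room temperature; remaining NADPH was read by diaphorase/resazurin fluorescence.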
ALOX12 inh: Primary qHTS assay for inhibitors of human arachidonate 12S-lipoxygenase (ALOX12): Round 2. Polyunsaturated fatty acid lipoxygenase ALOX12 (Homo sapiens), P18054. purified 12hLO, xylenol orange hydroperoxide absorbance. Potency, µM (highest dose often 108 µM), usual class: inhibitors. actives 1.1% (n = 580,000). AID 1671190, 2021
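Hydroperoxide product was detected by ferrous iron/xylenol orange as the 573 to 405 nm absorbance ratio. Arachidonic acid at 40 uM (final) was turned over for 30 min at room temperature by 150 nM human 12hLO, pH 7.0 Hepes buffer, after 15 min compound preincubation.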
A549 tox: Nrf2 qHTS screen for inhibitors: counterscreen for cytotoxicity. A549 ARE-Fluc cells, CellTiter-Fluor viability, 18-24 h. Potency, µM (highest dose often 46 µM), hits mostly inhibitors. actives 0.16% (n = 390,000). AID 504648, 2011
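A549 ARE_Fluc cells in 5% FBS OPTI-MEM were exposed to compounds in concentration-response for 18-24 h at 37 deg C. Viability was read by CellTiter-Fluor fluorescence (Ex 405/Em 525) after 30 min, before the luciferase read.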
Of the large screens only hits and unclear results are named; the others gave an inactive call. Unless noted, calls follow the shape of the dose curve; as a rule, active = well fitted curve in the direction sought with a large enough effect; inconclusive = small, poorly fitted or top-dose-only effect, or another doubt; inactive = no such curve, though single readings can be large; an effect the other way counts as inactive or inconclusive.

COC(=O)c1ccc2c(=O)[nH]c(CSc3nnc(-c4cccnc4)n3Cc3ccccc3)nc2c1	none (no result: Nrf2 activator, Nrf2 block, mIDH1 inhibitor, A549 tox)
CC(=O)c1c(C)oc2c(Br)cc(NS(=O)(=O)c3ccc(Br)cc3)cc12	ALOX12 inh 44.7µM (no result: Nrf2 block)
CC1C(=O)Nc2ccc(S(=O)(=O)N3CCN(c4cccc(C(F)(F)F)c4)CC3)cc2NC1=O (centres undefined)	Nrf2 block 8.2µM, A549 tox inconclusive
O=C(Cc1cccc(Cl)c1)N1CCCC(c2nn(-c3cccc(Cl)c3)c(=O)[nH]2)C1 (centres undefined)	ALOX12 inh 16µM (no result: Nrf2 activator, LDHA inh, Nrf2 block, mIDH1 inhibitor, A549 tox)
O=C(CC1C(=O)NCCN1Cc1ccc(-c2ccccc2)cc1)NCC1CC1 (centres undefined)	Nrf2 block 23.1µM, A549 tox inconclusive
CC1CCCCC1NC(=O)CN1CCC(NC(=O)c2ccc([N+](=O)[O-])cc2)CC1 (centres undefined)	Nrf2 block 7.31µM
COC(=O)c1ccc(S(=O)(=O)N2CCCN(Cc3ccc(F)cc3)CC2)n1C	Nrf2 block 13µM
Cc1cccc(-c2n[nH]c(=S)n2/N=C/C=C/c2ccco2)c1	Nrf2 activator 2.51µM, ALOX12 inh 25.1µM
CCCCN(CC)c1ccc(NS(=O)(=O)c2ccc3c(c2)CCCC3)cc1C(=O)O	ALOX12 inh 1.58µM (no result: Nrf2 activator, Nrf2 block, mIDH1 inhibitor, A549 tox)
COc1ccc(Br)c2c1/C(=N/OC(=O)c1ccccc1Cl)CC2	none (no result: Nrf2 activator, Nrf2 block, mIDH1 inhibitor, A549 tox)
Cc1ccc(-c2cc(C(=O)N/N=C/c3ccc([N+](=O)[O-])o3)c3ccccc3n2)o1	Nrf2 block 20.6µM, ALOX12 inh inconclusive, A549 tox inconclusive
CC(C)(C)c1noc(CSc2cc(C(N)=O)c3ccccc3n2)n1	none (no result: Nrf2 activator, Nrf2 block, mIDH1 inhibitor, A549 tox)
CN(C)CC(=O)N1Cc2ccccc2CC2(CCCN2C)C1 (centres undefined)	none (no result: Nrf2 activator, LDHA inh, Nrf2 block, mIDH1 inhibitor, A549 tox)
COc1ccc(-c2nn(-c3ccc(F)cc3)c(OC(C)=O)c2-c2ccc(NC(C)=O)cc2)cc1OC	ALOX12 inh 11µM (no result: Nrf2 activator, LDHA inh, Nrf2 block, mIDH1 inhibitor, A549 tox)
CC(C)Oc1ccc(C(CCNCc2ccc(O)cc2)c2ccccc2)cc1 (centres undefined)	ALOX12 inh 40µM
O=C(CC1CCCC1)NCc1ccncc1	none (no result: Nrf2 activator, Nrf2 block, mIDH1 inhibitor, A549 tox)
CC(=C/c1ccccc1)/C=N/n1c(-c2ccncc2)n[nH]c1=S	ALOX12 inh 12.6µM
COC(=O)CCNCc1ccccc1	none (no result: Nrf2 activator, Nrf2 block, mIDH1 inhibitor, A549 tox)
COc1ccccc1-c1nc(SCc2cc(=O)n3c4c(sc3n2)CCCC4)n[nH]1	LDHA inh -32.8 (no result: Nrf2 activator, Nrf2 block, mIDH1 inhibitor, A549 tox)
CC(NC(=O)COc1ccc(Br)cc1)c1nc2ccccc2[nH]1 (centres undefined)	none (no result: Nrf2 activator, Nrf2 block, mIDH1 inhibitor, A549 tox)
O=C(CCN1CCN(c2cnccn2)CC1)Nc1cccc(Cl)c1	none (no result: Nrf2 activator, Nrf2 block, mIDH1 inhibitor, A549 tox)
COc1ccc(CCNC(=O)Cn2cc(S(=O)(=O)Cc3cccc(Cl)c3)c3ccccc32)cc1OC	Nrf2 block 21µM, A549 tox inconclusive
C/C(=N/NC(=O)c1cccs1)c1ccco1	Nrf2 activator 12.6µM
O=C(/C=C/c1ccc(-c2ccccc2)o1)c1ccccc1	ALOX12 inh inconclusive
COc1ccc(OC)c(C2SCCN2S(=O)(=O)c2cccc(C(F)(F)F)c2)c1 (centres undefined)	Nrf2 block 20.6µM
C#CCOC(=O)c1ccccc1C(=O)N(C1CCCCC1)C1CCCCC1	none (no result: Nrf2 activator, Nrf2 block, mIDH1 inhibitor, A549 tox)
O=C(N/N=C/c1ccc([N+](=O)[O-])o1)c1cc(-c2ccc(-c3ccccc3)cc2)nc2ccccc12	Nrf2 block inconclusive
CC(/C=N/NC(=O)c1cc(-c2ccncc2)nc2ccccc12)=C\c1ccco1	Nrf2 activator inconclusive, A549 tox 18.4µM (no result: ALOX12 inh)
CC(C)Nc1ncnc2c1CN(C1CCCNC1)C(=O)CN2C (centres undefined)	ALOX12 inh 4µM (no result: Nrf2 activator, LDHA inh, Nrf2 block, mIDH1 inhibitor, A549 tox)
CCN(CC)C(=O)C(C)[C@@H]1CC[C@@]2(C)Cc3sc(NC(=O)C4CC4)nc3[C@@H](C)[C@@H]2[C@H]1O (some centres undefined)	none (no result: Nrf2 activator, LDHA inh, Nrf2 block, mIDH1 inhibitor, A549 tox)
CCN(CC(=O)NC(C)(C)C)c1nc(-c2cccs2)nc2ccccc12	none (no result: Nrf2 activator, Nrf2 block, mIDH1 inhibitor, A549 tox)
